Drawing on PubChem BioAssay (EPA / NIEHS), this text covers outcome and AC50 for 36 compounds.

SMILES strings stand for the structures. Several values for one entry are separate records, joined by “and”; a condition that tells them apart may be missing. Equal entries are not always repeated. Activity calls are given as the source filed them. The calls were made as follows: active = hit-call score of the fitted dose curve at least 0.9, where 1 is the maximum; inactive = score below 0.9.

Read-out in one experiment: Plasminogen activator inhibitor-1 (PAI1), SERPINE1 (gene 5054)
Nature of the experiment: BSK_hDFCGF_PAI1: BioMAP Diversity Plus: hDFCGF Assay for Plasminogen activator inhibitor-1 (PAI1) Biomarker Activity (AID 2283066). As to conditions: primary human foreskin fibroblasts; actives raise or lower the signal. The method, boiled down: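 PAI-1 levels in human dermal foreskin fibroblasts were quantified by ELISA 24 h after dosing, with gain or loss analysed against DMSO. Overt cytotoxicity was checked by sulforhodamine B total-protein staining in parallel cultures.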
`O=c1c2ccccc2oc2ccccc12`: the result was inactive.

`COCc1c(C(C)C)nc(C(C)C)c(/C=C/[C@@H](O)C[C@@H](O)CC(=O)O)c1-c1ccc(F)cc1`: the outcome was inactive.

As for `O=Nc1ccc(O)cc1`, the result was inactive.

As to `N#[N+]c1ccc2c(S(=O)(=O)[O-])cccc2c1O`, the result was inactive.

As to `C#CC1(O)CC[C@H]2[C@@H]3CCC4=CCCC[C@@H]4[C@H]3CC[C@@]21C` (some centres not stated), the AC50 – broadly, the concentration giving half of the maximal activity seen – is 36.7 µM (active).

On to `O=C(Cl)c1cc(C(=O)Cl)cc(C(=O)Cl)c1`, for which the AC50 was 29.8 µM (active).

`CC(C)C(=O)C(C)C`: the result was inactive.

As for `C=CC(=O)OCC(Br)CBr` (configuration not stated), the AC50 is 8.55 µM (active).

On to `CCOC(=O)c1ccccc1C(=C1C=C(Br)C(=O)C(Br)=C1)c1cc(Br)c(O)c(Br)c1`, for which the AC50 was 3.56 µM (active) and 3.54 µM (active).

With `c1ccc2c(c1)ccc1ncccc12`, the result was inactive.

On to `CCCCC(CC)COC(=O)c1ccccc1O` (configuration not stated), for which the AC50 was 7.32 µM (active).

As for `CCCCCCCCCCCCCCCC[N+](C)(C)CC`, the AC50 is 1.53 µM (active).

As for `COc1ccc2nc(N)sc2c1`, the outcome was inactive.

Consider `CC(C)(c1cc(Br)c(OCCO)c(Br)c1)c1cc(Br)c(OCCO)c(Br)c1`, for which the AC50 is 16.2 µM (active).

Take `CCCCC/C=C\C/C=C\CCCCCCCC(=O)OC`: the AC50 was 28.9 µM (active).

On to `Nc1ccc(N)c(Cl)c1`, for which the AC50 is 26.4 µM (active) and 31.4 µM (active).

As for `CC1OC1C1CCC2(C)OC2C1` (configuration not stated), the outcome was inactive.

Take `C=C[Si](OC(C)=O)(OC(C)=O)OC(C)=O`: the result was inactive.

Turning to `S=C(NC1CCCCC1)NC1CCCCC1`, the outcome was inactive.

`C/C=C\C/C=C/CCCCCCCCOC(C)=O`: the AC50 is 28.9 µM (active).

For the compound `CCCCC(CC)COCC1CO1` (configuration not stated), the result was inactive.

Regarding `CCO[Si](CCCN=C=O)(OCC)OCC`, the outcome was inactive.

Consider `CO[Si](OC)(OC)c1ccccc1`, for which the outcome was inactive.

With `CCCCNc1ccc(NCCCC)c2c1C(=O)c1ccccc1C2=O`, the outcome was inactive.

Turning to `CCO[Si](C)(OCC)OCC`, the result was inactive.

Consider `O=C1CCCN1CCO`, for which the outcome was inactive.

Regarding `CN1C(=O)N(C)C(O)C1O` (configuration not stated), the outcome was inactive.

As to `C=CCOc1c(Br)cc(Br)cc1Br`, the AC50 was 20 µM (active).

On to `CCCCCCCCc1ccc(Nc2ccc(CCCCCCCC)cc2)cc1`, for which the outcome was inactive.

With `O=C(c1ccc(O)cc1)c1ccc(O)cc1O`, the result was inactive.

As for `CCOc1nc(F)cc2nc(S(=O)(=O)Nc3c(Cl)cccc3C(=O)OC)nn12`, the result was inactive.

For `C=CC=CC=CCCCCC`, the outcome was inactive.

Take `c1ccc(-c2ccccn2)nc1`: the result was inactive.

Take `C=CCOCC(O)CCl` (configuration not stated): the outcome was inactive.

As to `c1ccc2c(c1)ccc1cc3c(ccc4ccccc43)cc12`, the result was inactive.

Take `O=C(Nc1ccccc1SSc1ccccc1NC(=O)c1ccccc1)c1ccccc1`: the outcome was inactive.

Read-out in a further experiment: Intercellular Adhesion Molecule 1 (ICAM1), ICAM1 (gene 3383)
Nature of the experiment: BSK_KF3CT_ICAM1: BioMAP Diversity Plus: KF3CT Assay for Intercellular Adhesion Molecule 1 (ICAM1) Biomarker Activity (AID 2283067). To be noted: primary human keratinocytes with fibroblasts; actives raise or lower the signal. The essentials:
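Bidirectional curve fitting against a DMSO baseline was applied to ICAM-1 ELISA signal from primary human skin co-cultures harvested 24 h after treatment, with SRB staining of parallel wells for overt cytotoxicity.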
As for `O=c1c2ccccc2oc2ccccc12`, the outcome was inactive.

As to `COCc1c(C(C)C)nc(C(C)C)c(/C=C/[C@@H](O)C[C@@H](O)CC(=O)O)c1-c1ccc(F)cc1`, the result was inactive.

With `O=Nc1ccc(O)cc1`, the result was inactive.

As for `N#[N+]c1ccc2c(S(=O)(=O)[O-])cccc2c1O`, the result was inactive.

In the case of `C#CC1(O)CC[C@H]2[C@@H]3CCC4=CCCC[C@@H]4[C@H]3CC[C@@]21C` (some centres not stated), the AC50 was 13.6 µM (active).

Take `O=C(Cl)c1cc(C(=O)Cl)cc(C(=O)Cl)c1`: the AC50 was 30.8 µM (active).

As to `CC(C)C(=O)C(C)C`, the outcome was inactive.

As for `C=CC(=O)OCC(Br)CBr` (configuration not stated), the AC50 is 25.2 µM (active).

For the compound `CCOC(=O)c1ccccc1C(=C1C=C(Br)C(=O)C(Br)=C1)c1cc(Br)c(O)c(Br)c1`, the AC50 is 5.2 µM (active) and 5.41 µM (active).

As for `c1ccc2c(c1)ccc1ncccc12`, the result was inactive.

On to `CCCCC(CC)COC(=O)c1ccccc1O` (configuration not stated), for which the result was inactive.

On to `CCCCCCCCCCCCCCCC[N+](C)(C)CC`, for which the AC50 was 4.6 µM (active).

Consider `COc1ccc2nc(N)sc2c1`, for which the result was inactive.

On to `CC(C)(c1cc(Br)c(OCCO)c(Br)c1)c1cc(Br)c(OCCO)c(Br)c1`, for which the AC50 was 16.2 µM (active).

As for `CCCCC/C=C\C/C=C\CCCCCCCC(=O)OC`, the concentration at half-maximal activity (AC50) was 31.4 µM (active).

Regarding `Nc1ccc(N)c(Cl)c1`, the result was inactive.

On to `CC1OC1C1CCC2(C)OC2C1` (configuration not stated), for which the outcome was inactive.

Turning to `C=C[Si](OC(C)=O)(OC(C)=O)OC(C)=O`, the result was inactive.

With `S=C(NC1CCCCC1)NC1CCCCC1`, the result was inactive.

Turning to `C/C=C\C/C=C/CCCCCCCCOC(C)=O`, the AC50 was 24.6 µM (active).

For `CCCCC(CC)COCC1CO1` (configuration not stated), the outcome was inactive.

Take `CCO[Si](CCCN=C=O)(OCC)OCC`: the result was inactive.

For the compound `CO[Si](OC)(OC)c1ccccc1`, the result was inactive.

With `CCCCNc1ccc(NCCCC)c2c1C(=O)c1ccccc1C2=O`, the result was inactive.

As to `CCO[Si](C)(OCC)OCC`, the result was inactive.

For the compound `O=C1CCCN1CCO`, the outcome was inactive.

Consider `CN1C(=O)N(C)C(O)C1O` (configuration not stated), for which the outcome was inactive.

With `C=CCOc1c(Br)cc(Br)cc1Br`, the half-maximal activity concentration (AC50) is 30.7 µM (active).

As to `CCCCCCCCc1ccc(Nc2ccc(CCCCCCCC)cc2)cc1`, the result was inactive.

For `O=C(c1ccc(O)cc1)c1ccc(O)cc1O`, the outcome was inactive.

`CCOc1nc(F)cc2nc(S(=O)(=O)Nc3c(Cl)cccc3C(=O)OC)nn12`: the outcome was inactive.

Turning to `C=CC=CC=CCCCCC`, the result was inactive.

With `c1ccc(-c2ccccn2)nc1`, the outcome was inactive.

`C=CCOCC(O)CCl` (configuration not stated): the result was inactive.

Regarding `c1ccc2c(c1)ccc1cc3c(ccc4ccccc43)cc12`, the outcome was inactive.

For the compound `O=C(Nc1ccccc1SSc1ccccc1NC(=O)c1ccccc1)c1ccccc1`, the result was inactive.
